According to PubChem BioAssay:
Active and inactive are the calls of the source.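 Rule for the calls, unless noted: active = visual image review flags a hit and inhibition of aggregation exceeds 20%; inconclusive = visual hit but inhibition at or below 20%; inactive = no hit on visual image review.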

Experiment: inhibitors of TNFa-induced NFkB p65 translocation, primary screen, imaging, HUVEC, MLSMR starter and 10KST1 sets (AID 438;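 active = inhibition above 20% together with a positive visual image hit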;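 note: compound added about 3h40 before a 20 min TNFalpha stimulation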;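 for inhibition: signal is the nuclear over cytoplasmic p65 intensity ratio per well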)
Details: HUVEC TNFa-induced p65 nuclear translocation; cell count: measured here: nuclei count (cytotoxicity indicator), at 2.08 µM; inhibition: at 2 µM, stronger effect = higher value, 0% TNFa-plus-vehicle, 100% no-TNFa wells

Structure (SMILES) | inhibition | cell count
Cc1cc(C)n(C(=O)C23CC4CC(CC(C4)C2)C3)n1 | 0.9% (inactive) | 448
Nc1nc2n(n1)C(c1cccc(Cl)c1)CC(c1ccc(F)cc1)N2 (stereo not given) | -12.4% (inactive) | 678
O=C(Nc1ccc(N2CCCC2)cc1)c1ccc(Br)o1 | -8.4% (inactive) | 303
CCOC(=O)c1cccc(NC(=O)C2CCN(S(=O)(=O)c3cccs3)CC2)c1 | -5.7% (inactive) | 369
CC(=O)C1=C(C)OC(N)=C(C#N)C1c1ccncc1 (stereo not given) | 3.7% (inactive) | 322
O=C(CN1CCN(C2CCCCC2)CC1)Nc1ccccc1-c1ccccc1 | 18.4% (inactive) | 273
CC1(C)Cc2c(c(=S)nc(-c3ccccc3)n2CCO)CO1 | -0.5% (inactive) | 278
COCCCNC(=O)CC1Oc2ccccc2NC1=O (stereo not given) | 0% (inactive) | 762
CC1(C)CC(=O)CC(C)(C)N1OC(=O)c1ccccn1 | 1% (inactive) | 362
O=C1OC(N2CCN(c3ccccn3)CC2)c2ccccc21 (stereo not given) | 9.1% (inactive) | 697
c1cncc(-c2nc3c4ccccc4nc(N4CCC(N5CCCCC5)CC4)n3n2)c1 | -10.4% (inactive) | 512
C=Cn1c(N2CCOCC2)nc2c1c(=O)[nH]c(=O)n2C | 0.9% (inactive) | 719
CC(C)(C)C1=Nn2c(nnc2-c2n[nH]c3c2CCC3)SC1 | 6% (inactive) | 385
CCCCc1nc2ccccc2n2cc3c(=O)n(C)c(=O)n(C)c3c12 | 5.2% (inactive) | 877
O=C(NC1CCCCC1)N(Cc1ccc(F)cc1)Cc1nc2ccccc2c(=O)[nH]1 | 1.1% (inactive) | 348
Cc1ccc(S(=O)(=O)CC(=O)N2CCCCCC2)cc1 | 9.2% (inactive) | 615
O=C(NCC1COc2ccccc2O1)c1ccc(NC(=O)c2ccco2)cc1 (stereo not given) | -3.6% (inactive) | 752
CCOC(=O)N1CCN(Cc2nc3c(c(=O)[nH]c(=O)n3C)n2Cc2cc(C)ccc2C)CC1 | -2.2% (inactive) | 693
CCOC(=O)N1CCC(N2C(=O)c3ccccc3C2Nc2cccnc2)CC1 (stereo not given) | -4.5% (inactive) | 592
O=c1/c(=C/c2ccco2)sc2nc(-c3ccccc3Br)nn12 | 0.2% (inactive) | 343

Structure (SMILES) | inhibition | cell count
CCOc1cc(NC(=O)c2ccccn2)c(OCC)cc1NC(=O)CC(C)C | -11.5% (inactive) | 609
CC1(C)CC(=O)C=C(NCCN2CCN(C(=O)Nc3ccccc3)CC2)C1 | -5.8% (inactive) | 730
Cc1ccccc1CN1CCN(C(=O)c2cccc(F)c2)CC1 | -13% (inactive) | 284
Cn1c(=O)[nH]c(=O)c2c1nc(N1CCCCCC1)n2CCCSc1nc2ccccc2o1 | 4.7% (inactive) | 256
COc1cccc(C2CC(c3ccccc3)n3ncnc3N2)c1 (stereo not given) | 4.1% (inactive) | 564
C=CCNC(=O)c1ccc(Cl)cc1Cl | 1.6% (inactive) | 344
COc1ccccc1NC(=O)NC1(C(=O)N2CCC(O)CC2)CCCCC1 | 3.9% (inactive) | 242
Nc1scc(-c2ccncc2)c1Cl | -0.2% (inactive) | 349
CC1CCCN(S(=O)(=O)c2ccc(C(=O)Nc3nnc(-c4ccccc4Cl)o3)cc2)C1 (stereo not given) | -2.8% (inactive) | 687
CCOc1ccccc1OCCn1nnc2ccccc21 | -0.2% (inactive) | 312
COc1ccc(CCN2C(=O)CCC2(C)C(=O)NCc2cccnc2)cc1OC (stereo not given) | -6% (inactive) | 436
COC(=O)c1ccccc1S(=O)(=O)N(CCCO)Cc1cc2c(C)ccc(C)c2[nH]c1=O | -5.1% (inactive) | 688
CCCCn1c(CN(C)Cc2ccccc2)nc2c1c(=O)n(C)c(=O)n2C | -6.1% (inactive) | 227
CCn1c(SCC(=O)c2ccc(Cl)cc2)nnc1-c1ccoc1C | 0.2% (inactive) | 352
Cn1c(=N)c(S(=O)(=O)c2ccccc2)cc2c(=O)n3ccccc3nc21 | -5.1% (inactive) | 442
CN(CC(=O)N1CCCCC1)S(=O)(=O)c1cccc2cccnc12 | 4.3% (inactive) | 792
O=C(NCc1ccc2c(c1)OCO2)C1CCC(CNc2c(N3CCCCC3)c(=O)c2=O)CC1 (stereo not given) | 6.8% (inactive) | 579
Cn1c(=O)c2c(nc(NCC3CCCO3)n2C)n(C)c1=O (stereo not given) | 0.2% (inactive) | 314
Cc1cc2ccccc2n1CCNC(=O)c1ccc(S(=O)(=O)N2CCOCC2)cc1 | 0.8% (inactive) | 194
CNC(=O)NCCN1CCCC1=O | 4.5% (inactive) | 505

Experiment: reduction of polyQ htt aggregates in cells – imaging, exon1htt(103Q)mCFP cells, high-content imaging, primary screen (AID 483);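 note: compound exposure lasted 3 days before fixation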;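 for nuclei count: percent of the per-plate median nuclei count of sample wells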
Details: exon1htt(103Q)mCFP cell line, aggregate imaging, at 2 µM; inhibition of aggregation: stronger effect = higher value; nuclei count: measured here: cell count, toxicity

Structure (SMILES) | inhibition of aggregation | nuclei count [%]
Cc1cc(C)n(C(=O)C23CC4CC(CC(C4)C2)C3)n1 | 14.6% (inactive) | 102
Nc1nc2n(n1)C(c1cccc(Cl)c1)CC(c1ccc(F)cc1)N2 (stereo not given) | -13.4% (inactive) | 100
O=C(Nc1ccc(N2CCCC2)cc1)c1ccc(Br)o1 | 36.8% (inactive) | 94.4
CCOC(=O)c1cccc(NC(=O)C2CCN(S(=O)(=O)c3cccs3)CC2)c1 | 3.6% (inactive) | 90.7
CC(=O)C1=C(C)OC(N)=C(C#N)C1c1ccncc1 (stereo not given) | -14.4% (inactive) | 97.8
O=C(CN1CCN(C2CCCCC2)CC1)Nc1ccccc1-c1ccccc1 | 16.3% (inactive) | 110
CC1(C)Cc2c(c(=S)nc(-c3ccccc3)n2CCO)CO1 | 19% (inactive) | 109
COCCCNC(=O)CC1Oc2ccccc2NC1=O (stereo not given) | 13.4% (inactive) | 87.3
CC1(C)CC(=O)CC(C)(C)N1OC(=O)c1ccccn1 | -6.4% (inactive) | 97.7
O=C1OC(N2CCN(c3ccccn3)CC2)c2ccccc21 (stereo not given) | -14.4% (inactive) | 104
c1cncc(-c2nc3c4ccccc4nc(N4CCC(N5CCCCC5)CC4)n3n2)c1 | -10.8% (inactive) | 97.3
C=Cn1c(N2CCOCC2)nc2c1c(=O)[nH]c(=O)n2C | -2.7% (inactive) | 62.9
CC(C)(C)C1=Nn2c(nnc2-c2n[nH]c3c2CCC3)SC1 | -24.6% (inactive) | 100
CCCCc1nc2ccccc2n2cc3c(=O)n(C)c(=O)n(C)c3c12 | -29.8% (inactive) | 81.2
O=C(NC1CCCCC1)N(Cc1ccc(F)cc1)Cc1nc2ccccc2c(=O)[nH]1 | -22.3% (inactive) | 96.5
Cc1ccc(S(=O)(=O)CC(=O)N2CCCCCC2)cc1 | 17% (inactive) | 103
O=C(NCC1COc2ccccc2O1)c1ccc(NC(=O)c2ccco2)cc1 (stereo not given) | 22.7% (inactive) | 106
CCOC(=O)N1CCN(Cc2nc3c(c(=O)[nH]c(=O)n3C)n2Cc2cc(C)ccc2C)CC1 | -78% (inactive) | 115
CCOC(=O)N1CCC(N2C(=O)c3ccccc3C2Nc2cccnc2)CC1 (stereo not given) | -28.1% (inactive) | 100
O=c1/c(=C/c2ccco2)sc2nc(-c3ccccc3Br)nn12 | 14.2% (inactive) | 107

Structure (SMILES) | inhibition of aggregation | nuclei count [%]
CCOc1cc(NC(=O)c2ccccn2)c(OCC)cc1NC(=O)CC(C)C | -0.3% (inactive) | 115
CC1(C)CC(=O)C=C(NCCN2CCN(C(=O)Nc3ccccc3)CC2)C1 | 0% (inactive) | 99.6
Cc1ccccc1CN1CCN(C(=O)c2cccc(F)c2)CC1 | 14.5% (inactive) | 91.7
Cn1c(=O)[nH]c(=O)c2c1nc(N1CCCCCC1)n2CCCSc1nc2ccccc2o1 | -1.5% (inactive) | 102
COc1cccc(C2CC(c3ccccc3)n3ncnc3N2)c1 (stereo not given) | -12% (inactive) | 90.7
C=CCNC(=O)c1ccc(Cl)cc1Cl | -21.2% (inactive) | 87.7
COc1ccccc1NC(=O)NC1(C(=O)N2CCC(O)CC2)CCCCC1 | 16.6% (inactive) | 79.3
Nc1scc(-c2ccncc2)c1Cl | 23% (inactive) | 94.4
CC1CCCN(S(=O)(=O)c2ccc(C(=O)Nc3nnc(-c4ccccc4Cl)o3)cc2)C1 (stereo not given) | 10.5% (inactive) | 111
CCOc1ccccc1OCCn1nnc2ccccc21 | -1.3% (inactive) | 114
COc1ccc(CCN2C(=O)CCC2(C)C(=O)NCc2cccnc2)cc1OC (stereo not given) | 5.2% (inactive) | 103
COC(=O)c1ccccc1S(=O)(=O)N(CCCO)Cc1cc2c(C)ccc(C)c2[nH]c1=O | -9% (inactive) | 108
CCCCn1c(CN(C)Cc2ccccc2)nc2c1c(=O)n(C)c(=O)n2C | 13.2% (inactive) | 57
CCn1c(SCC(=O)c2ccc(Cl)cc2)nnc1-c1ccoc1C | -24% (inactive) | 110
Cn1c(=N)c(S(=O)(=O)c2ccccc2)cc2c(=O)n3ccccc3nc21 | -1.9% (inactive) | 114
CN(CC(=O)N1CCCCC1)S(=O)(=O)c1cccc2cccnc12 | 9.7% (inactive) | 112
O=C(NCc1ccc2c(c1)OCO2)C1CCC(CNc2c(N3CCCCC3)c(=O)c2=O)CC1 (stereo not given) | 2.3% (inactive) | 109
Cn1c(=O)c2c(nc(NCC3CCCO3)n2C)n(C)c1=O (stereo not given) | -10.3% (inactive) | 108
Cc1cc2ccccc2n1CCNC(=O)c1ccc(S(=O)(=O)N2CCOCC2)cc1 | 14.3% (inactive) | 93.1
CNC(=O)NCCN1CCCC1=O | -26.4% (inactive) | 111
